Assay outcomes (PubChem BioAssay)
Hits are enriched below; roughly 8% of the tested compounds scored in any of these assays.
HT1080-NT tox: kills 2HG-producing HT-1080-NT fibrosarcoma cells; HT-1080-NT fibrosarcoma viability, CellTiter-Glo ATP luminescence, 48 h; Potency, µM (titrated, usually from 46.1 µM), without a hit: top-dose activity, negative = less viability, most hits filed as cytotoxic; 1.6% of 360,000 active; AID 686970;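 also: NT is the 2HG producing partner of a matched IDH1 knockdown line; 0% = DMSO-treated cells and -100% = media-only wells without cells; nearly all actives have a fitted effect of over 55% in size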
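HT-1080-NT fibrosarcoma cells (2HG-overproducing), 750 cells/well in RPMI with 5% FBS, dosed after 2 h and incubated 48 h at 37C. CellTiter-Glo luminescence normalized to DMSO and no-cell wells; concentration-response curves fitted and classed.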
MCF10A rereplic: DNA re-replication induction in MCF 10a cells | 2.9% of 350,000 active | MCF 10A DNA re-replication, Hoechst nuclear intensity, 48 h | Potency, µM (highest dose often 46.1 µM), inactives show at the top dose activity, positive = re-replication, actives largely listed as activators | AID 624296; also: % of control where 0% means no effect; nearly all actives have a fitted effect of over 50% in size
SW480 rereplic: DNA re-replication induction in SW480 cells. SW480 DNA re-replication, Hoechst DNA content imaging, 48 h. Potency, µM (doses to about 46.1 µM), inactives show top-dose re-replication activation, most hits filed as activators. 1.8% of 340,000 active. AID 624297; also: % of control where 0% means no effect; nearly all actives have a fitted effect of over 55% in size
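Quantitative HTS format with DMSO vehicle controls; 48 hr drug incubation at 37 C, then 40 min Hoechst staining and scanning imager measurement at 405 nm excitation.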
KB-V1 cytotox: kills drug-selected multidrug resistant KB-V1 cells. 3.4% of 400,000 active. KB-V1 MDR cells viability, CellTiter-Glo, 72 h. Potency, µM (doses to about 46.1 µM), hits mostly cytotoxic. AID 1347076; also: % is scaled to controls: 0 for no effect and ±100 for the full control effect; nearly all actives have a fitted effect of over 60% in size
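Drug-selected KB-V1 cells, grown in DMEM lacking phenol red with 10% FBS, receive compound titrations; after three days at 37 degrees C, surviving cell ATP is quantified by CellTiter-Glo luminescence and responses normalized and curve-fitted.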
HT1080 IDH1KD tx: HT-1080 IDH1 knockdown cell toxicity (counter line); HT-1080 IDH1 knockdown viability, ATP luminescence, 48 h; 2% of 360,000 active; Potency, µM (top dose mostly 46.1 µM), for the others: top-dose activity, negative = toxicity, actives largely listed as cytotoxic;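 also: 0% = DMSO wells and -100% = cell-free medium wells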
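% activity derives from luminescence (CellTiter-Glo), normalised to DMSO and no-cell wells. HT-1080-IDH1KD cells, 750/well, had 48 h compound exposure at 37 °C.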
KB-3-1 cytotox: kills parental KB-3-1 adenocarcinoma cells; KB-3-1 viability, CellTiter-Glo ATP luminescence, 72 h; Potency, µM (series often up to 46.1 µM), most hits filed as cytotoxic; 1.4% of 400,000 active; also: % is scaled to controls: 0 for no effect and ±100 for the full control effect; nearly all actives have a fitted effect of over 60% in size
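Parental KB-3-1 viability, qHTS format: 72 h compound exposure, 37 °C; CellTiter-Glo; media-only wells and DMSO plates as controls; concentration-effect fits on corrected data.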
Numbers without * were called inactive; ! = not confirmed by another sample. Calls follow the shape of the dose curve; as a rule, active = well fitted curve in the direction sought with a large enough effect; inconclusive = small, poorly fitted or top-dose-only effect, or another doubt; inactive = no such curve, though single readings can be large; an effect the other way counts as inactive or inconclusive. Potency is read from the fitted curve at half-maximal effect.

`CCOC(=O)c1cnn(-c2nc(OC)cc(OC)n2)c1C(F)(F)F` gave HT1080-NT tox 3%, MCF10A rereplic 6%, SW480 rereplic 3%, KB-V1 cytotox inconclusive, HT1080 IDH1KD tx 4% and KB-3-1 cytotox inactive.
COc1ccc(/C=N/Nc2nc3ccccc3s2)cc1O was read as HT1080-NT tox -15%, MCF10A rereplic 15%, SW480 rereplic -4%, KB-V1 cytotox inconclusive, HT1080 IDH1KD tx -18% and KB-3-1 cytotox inactive.
Cc1cccc(N2CCN(C(=O)c3csc4ccccc34)CC2C)c1 (stereo not drawn) was read as HT1080-NT tox -16%, MCF10A rereplic inconclusive, KB-V1 cytotox 15µM*, HT1080 IDH1KD tx -17% and KB-3-1 cytotox inconclusive.
Screening Cc1nc(NC(=O)c2ccccc2)sc1Cc1ccc2c(c1)OCO2 returned HT1080-NT tox inconclusive, MCF10A rereplic inconclusive, SW480 rereplic 26µM*, KB-V1 cytotox inconclusive, HT1080 IDH1KD tx inconclusive and KB-3-1 cytotox inconclusive.
For O=C1c2cccc3cccc(c23)C(=O)N1OS(=O)(=O)c1ccc(Cl)cc1 the results were HT1080-NT tox -15%, MCF10A rereplic -14%, SW480 rereplic -38%, KB-V1 cytotox inactive, HT1080 IDH1KD tx 12% and KB-3-1 cytotox inactive.
Screening Cc1ccccc1N/C(SCc1ccc(Cl)cc1)=C(/C#N)C(=O)NCc1ccco1 returned HT1080-NT tox inconclusive, MCF10A rereplic 19%, SW480 rereplic inconclusive, KB-V1 cytotox 12µM*, HT1080 IDH1KD tx inconclusive and KB-3-1 cytotox inconclusive.
C#CCOCCOCCOCCNc1nc(N2CCN(C(=O)CCCCCCCCCCNC(=O)Cn3cc(C[C@@H](C)O)nn3)CC2)nc(N2CCN(C(=O)CCCCCCCCCCNC(=O)[C@@H]([C@H](C)O)n3cc(C)nn3)CC2)n1 was read as HT1080-NT tox 18µM*, MCF10A rereplic 22%, SW480 rereplic -7%, KB-V1 cytotox inactive, HT1080 IDH1KD tx 21µM* and KB-3-1 cytotox inconclusive.
`Cc1ccccc1S(=O)(=O)N1C[C@H]2CON(C)[C@H]2C[C@H]1c1cccc(-c2ccc(C#N)cc2)c1` gave HT1080-NT tox 0%, MCF10A rereplic -3%, SW480 rereplic 4.1µM*, KB-V1 cytotox inactive, HT1080 IDH1KD tx -12% and KB-3-1 cytotox inactive.
`Cn1cnnc1SCC(=O)NCc1ccccc1` gave HT1080-NT tox 17%, MCF10A rereplic -1%, SW480 rereplic -4%, KB-V1 cytotox inactive, HT1080 IDH1KD tx 18% and KB-3-1 cytotox inactive.
O=C(Cn1nc(-c2ccccc2)ccc1=O)NCCN1CCN(c2cccc(Cl)c2)CC1 was read as HT1080-NT tox -18%, MCF10A rereplic -1%, SW480 rereplic -2%, KB-V1 cytotox 5.8µM*, HT1080 IDH1KD tx inconclusive and KB-3-1 cytotox inactive.
`Cc1cc(C(=O)OCC(=O)NNC(=O)c2cccs2)ccc1[N+](=O)[O-]` gave HT1080-NT tox 11%, MCF10A rereplic inconclusive, SW480 rereplic 12µM*, KB-V1 cytotox inactive, HT1080 IDH1KD tx 2% and KB-3-1 cytotox inactive.
Screening O=NN1CCN(c2ccncc2S(=O)(=O)N2CCCCC2)CC1 returned HT1080-NT tox 13%, MCF10A rereplic 1%, SW480 rereplic -2%, KB-V1 cytotox inactive, HT1080 IDH1KD tx 9% and KB-3-1 cytotox inactive.
Screening CCOC(=O)N1CCN(c2ncnc3scc(-c4ccccc4)c23)CC1 returned HT1080-NT tox -3%, MCF10A rereplic inconclusive, SW480 rereplic -6%, KB-V1 cytotox inconclusive, HT1080 IDH1KD tx -26% and KB-3-1 cytotox inactive.
For Cc1cc(C(=O)CN2C(=O)C(=O)N(Cc3ccco3)C2=O)c(C)n1CCc1ccccc1 the results were HT1080-NT tox inconclusive, MCF10A rereplic 4.6µM*, SW480 rereplic inconclusive, KB-V1 cytotox 16µM*, HT1080 IDH1KD tx inconclusive and KB-3-1 cytotox inconclusive.
Screening CC(C)CN1C(=O)C(=O)N(CC(=O)N(C)CC(=O)Nc2ccc(F)cc2)C1=O returned HT1080-NT tox 6%, MCF10A rereplic -3%, SW480 rereplic 0%, KB-V1 cytotox inactive, HT1080 IDH1KD tx 19% and KB-3-1 cytotox inactive.
